# Reference: the supplement of paper PMC10849652
# Of roughly 7,900 targets only a part is listed; those with a hit were picked by preference. About 0.6% of all pairs of compound and target were hits. A number with no mark means an inactive call.
# Compound: CC(C)C1=C2N=C(C=C(N2N=C1)NCC3=CC=CC=C3)NCCCCCCN
# Experiment: log2 fold change, soluble protein after heating vs DMSO (PISA); higher = thermal stabilisation; K562 cells, 10 uM, 30 min; active = over 0.2 and 3.5 SD of the protein, either way, in both replicates (recomputed)
# Procedure, shortened: (§1)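 Quantification of soluble protein used TMTpro 16plex LC-MS/MS, with channel sums equalised. Samples were the supernatant after 21,000xg for 90 min of pooled aliquots from K562 cells (2×10^6 cells/mL) treated with 10 μM compound for 30 min, heated for 3 min over 48°C-58°C, and extracted in PBS with 0.5% NP-40 at 4°C. Values, from duplicates, describe thermal stability against control samples on a log2 fold-change scale.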
# UniProt Q8TBB5, sequence (Q8TBB5 whole entry, looked up): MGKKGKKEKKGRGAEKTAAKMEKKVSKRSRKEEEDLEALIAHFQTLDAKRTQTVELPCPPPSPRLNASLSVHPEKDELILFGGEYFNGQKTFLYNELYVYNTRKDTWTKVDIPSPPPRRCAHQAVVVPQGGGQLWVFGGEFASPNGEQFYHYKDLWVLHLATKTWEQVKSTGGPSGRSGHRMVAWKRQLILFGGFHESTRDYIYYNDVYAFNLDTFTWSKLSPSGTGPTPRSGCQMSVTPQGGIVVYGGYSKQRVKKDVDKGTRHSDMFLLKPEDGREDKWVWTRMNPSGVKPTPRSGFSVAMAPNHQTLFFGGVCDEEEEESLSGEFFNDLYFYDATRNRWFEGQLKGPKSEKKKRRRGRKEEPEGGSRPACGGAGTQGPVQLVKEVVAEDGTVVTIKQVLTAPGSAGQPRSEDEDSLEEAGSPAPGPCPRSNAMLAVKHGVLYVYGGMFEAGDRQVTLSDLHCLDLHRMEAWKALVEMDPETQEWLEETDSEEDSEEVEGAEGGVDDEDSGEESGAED
# UniProt Q9Y2U8, sequence (Q9Y2U8 whole entry, looked up): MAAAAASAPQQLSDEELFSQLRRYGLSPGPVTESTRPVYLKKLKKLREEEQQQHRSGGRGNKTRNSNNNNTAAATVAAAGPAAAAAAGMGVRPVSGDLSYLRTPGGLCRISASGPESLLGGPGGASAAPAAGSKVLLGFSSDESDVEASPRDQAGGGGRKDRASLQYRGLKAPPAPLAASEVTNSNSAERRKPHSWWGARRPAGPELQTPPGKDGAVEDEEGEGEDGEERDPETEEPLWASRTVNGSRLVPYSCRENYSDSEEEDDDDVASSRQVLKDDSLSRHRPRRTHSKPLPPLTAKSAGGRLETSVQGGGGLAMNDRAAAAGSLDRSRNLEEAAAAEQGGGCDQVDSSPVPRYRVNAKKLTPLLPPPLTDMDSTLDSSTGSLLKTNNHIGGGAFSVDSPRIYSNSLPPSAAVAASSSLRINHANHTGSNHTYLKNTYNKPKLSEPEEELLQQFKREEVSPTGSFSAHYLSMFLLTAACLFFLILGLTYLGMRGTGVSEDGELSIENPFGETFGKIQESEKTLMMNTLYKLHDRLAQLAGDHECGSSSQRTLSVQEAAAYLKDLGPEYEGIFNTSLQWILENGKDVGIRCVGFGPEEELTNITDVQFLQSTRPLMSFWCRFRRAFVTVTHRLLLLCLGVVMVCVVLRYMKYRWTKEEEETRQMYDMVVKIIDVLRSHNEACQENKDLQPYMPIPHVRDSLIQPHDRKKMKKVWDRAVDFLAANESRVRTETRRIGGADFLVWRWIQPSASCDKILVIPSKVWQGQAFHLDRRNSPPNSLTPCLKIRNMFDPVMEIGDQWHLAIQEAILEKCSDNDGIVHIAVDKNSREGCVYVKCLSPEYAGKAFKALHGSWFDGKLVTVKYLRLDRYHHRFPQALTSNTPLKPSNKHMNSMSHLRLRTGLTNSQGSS
# UniProt Q9UHB6, sequence (Q9UHB6 whole entry, looked up): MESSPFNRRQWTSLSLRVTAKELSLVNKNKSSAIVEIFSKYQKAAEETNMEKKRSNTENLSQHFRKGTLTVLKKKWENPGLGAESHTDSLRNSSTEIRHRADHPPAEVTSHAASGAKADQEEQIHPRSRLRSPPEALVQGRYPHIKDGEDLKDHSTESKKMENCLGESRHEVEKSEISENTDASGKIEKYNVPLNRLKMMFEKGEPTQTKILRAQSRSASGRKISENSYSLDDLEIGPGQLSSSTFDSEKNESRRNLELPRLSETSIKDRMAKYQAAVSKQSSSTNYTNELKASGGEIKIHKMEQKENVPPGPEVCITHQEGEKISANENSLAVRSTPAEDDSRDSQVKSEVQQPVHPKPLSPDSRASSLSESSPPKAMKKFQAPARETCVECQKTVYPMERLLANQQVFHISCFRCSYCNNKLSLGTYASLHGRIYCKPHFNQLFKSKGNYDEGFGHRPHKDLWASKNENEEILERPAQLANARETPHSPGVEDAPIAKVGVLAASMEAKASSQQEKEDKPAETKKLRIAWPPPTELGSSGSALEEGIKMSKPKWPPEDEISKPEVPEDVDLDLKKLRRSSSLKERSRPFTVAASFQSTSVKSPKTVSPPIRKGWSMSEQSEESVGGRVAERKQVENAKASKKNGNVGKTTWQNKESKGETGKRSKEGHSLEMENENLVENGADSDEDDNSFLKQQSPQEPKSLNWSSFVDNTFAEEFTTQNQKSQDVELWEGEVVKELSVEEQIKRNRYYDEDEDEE
# UniProt O95819, sequence (O95819 whole entry, looked up): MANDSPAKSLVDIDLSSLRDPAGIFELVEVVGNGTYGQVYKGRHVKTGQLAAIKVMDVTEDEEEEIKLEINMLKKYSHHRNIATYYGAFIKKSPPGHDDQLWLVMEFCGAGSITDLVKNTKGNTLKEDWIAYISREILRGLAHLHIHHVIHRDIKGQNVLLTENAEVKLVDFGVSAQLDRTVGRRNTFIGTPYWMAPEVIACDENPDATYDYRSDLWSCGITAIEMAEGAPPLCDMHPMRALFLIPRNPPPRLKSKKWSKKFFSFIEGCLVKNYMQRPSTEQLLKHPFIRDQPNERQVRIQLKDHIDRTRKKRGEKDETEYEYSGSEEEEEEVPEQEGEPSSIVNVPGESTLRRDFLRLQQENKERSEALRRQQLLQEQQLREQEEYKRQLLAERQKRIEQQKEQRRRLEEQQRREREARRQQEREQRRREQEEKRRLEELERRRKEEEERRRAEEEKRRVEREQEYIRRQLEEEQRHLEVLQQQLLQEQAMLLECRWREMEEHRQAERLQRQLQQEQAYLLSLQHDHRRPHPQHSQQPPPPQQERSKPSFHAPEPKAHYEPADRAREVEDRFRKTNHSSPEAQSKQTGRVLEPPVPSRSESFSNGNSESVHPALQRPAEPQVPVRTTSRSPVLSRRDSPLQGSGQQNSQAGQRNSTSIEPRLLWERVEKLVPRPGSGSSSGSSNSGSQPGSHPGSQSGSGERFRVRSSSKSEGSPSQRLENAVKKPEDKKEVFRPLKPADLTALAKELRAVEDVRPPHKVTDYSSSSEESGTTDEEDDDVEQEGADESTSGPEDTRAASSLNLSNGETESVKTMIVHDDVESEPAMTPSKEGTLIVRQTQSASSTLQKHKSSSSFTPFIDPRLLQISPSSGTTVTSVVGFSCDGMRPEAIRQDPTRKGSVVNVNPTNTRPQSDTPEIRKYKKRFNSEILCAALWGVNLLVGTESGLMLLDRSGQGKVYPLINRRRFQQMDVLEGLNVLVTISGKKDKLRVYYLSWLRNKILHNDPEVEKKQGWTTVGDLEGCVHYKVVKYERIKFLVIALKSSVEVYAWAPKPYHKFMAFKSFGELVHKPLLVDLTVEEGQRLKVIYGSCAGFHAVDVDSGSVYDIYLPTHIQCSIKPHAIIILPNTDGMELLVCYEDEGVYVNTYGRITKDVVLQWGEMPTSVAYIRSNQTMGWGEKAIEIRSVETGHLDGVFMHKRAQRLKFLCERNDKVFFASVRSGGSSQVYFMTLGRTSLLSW
# UniProt P46734, sequence (P46734 whole entry, looked up): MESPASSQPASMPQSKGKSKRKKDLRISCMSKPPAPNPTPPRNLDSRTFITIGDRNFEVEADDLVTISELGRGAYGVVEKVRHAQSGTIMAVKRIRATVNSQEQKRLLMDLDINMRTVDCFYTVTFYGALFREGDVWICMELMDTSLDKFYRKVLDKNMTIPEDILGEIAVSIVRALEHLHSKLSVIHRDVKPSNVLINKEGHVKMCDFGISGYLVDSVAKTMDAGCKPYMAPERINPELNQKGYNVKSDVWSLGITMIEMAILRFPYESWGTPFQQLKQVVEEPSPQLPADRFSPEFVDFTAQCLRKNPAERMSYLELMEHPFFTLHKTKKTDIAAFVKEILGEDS
# UniProt A1L0T0, sequence (A1L0T0 whole entry, looked up): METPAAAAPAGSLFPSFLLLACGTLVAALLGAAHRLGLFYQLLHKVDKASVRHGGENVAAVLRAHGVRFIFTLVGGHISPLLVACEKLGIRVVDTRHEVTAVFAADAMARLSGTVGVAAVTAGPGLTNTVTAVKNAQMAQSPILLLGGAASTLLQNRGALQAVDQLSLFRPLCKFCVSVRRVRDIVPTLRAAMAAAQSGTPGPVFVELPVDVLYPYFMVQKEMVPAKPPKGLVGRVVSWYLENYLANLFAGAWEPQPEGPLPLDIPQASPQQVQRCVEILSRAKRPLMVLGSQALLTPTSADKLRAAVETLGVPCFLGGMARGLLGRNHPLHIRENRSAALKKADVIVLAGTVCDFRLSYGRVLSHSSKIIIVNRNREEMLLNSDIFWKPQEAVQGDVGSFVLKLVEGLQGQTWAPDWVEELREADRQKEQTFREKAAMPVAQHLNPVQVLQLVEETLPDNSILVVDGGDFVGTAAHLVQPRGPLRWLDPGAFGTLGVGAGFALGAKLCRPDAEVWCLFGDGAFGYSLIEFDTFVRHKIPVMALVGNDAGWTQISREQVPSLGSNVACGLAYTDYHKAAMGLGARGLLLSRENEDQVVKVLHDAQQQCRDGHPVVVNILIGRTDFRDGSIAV
# UniProt Q8NC56, sequence (Q8NC56 whole entry, looked up): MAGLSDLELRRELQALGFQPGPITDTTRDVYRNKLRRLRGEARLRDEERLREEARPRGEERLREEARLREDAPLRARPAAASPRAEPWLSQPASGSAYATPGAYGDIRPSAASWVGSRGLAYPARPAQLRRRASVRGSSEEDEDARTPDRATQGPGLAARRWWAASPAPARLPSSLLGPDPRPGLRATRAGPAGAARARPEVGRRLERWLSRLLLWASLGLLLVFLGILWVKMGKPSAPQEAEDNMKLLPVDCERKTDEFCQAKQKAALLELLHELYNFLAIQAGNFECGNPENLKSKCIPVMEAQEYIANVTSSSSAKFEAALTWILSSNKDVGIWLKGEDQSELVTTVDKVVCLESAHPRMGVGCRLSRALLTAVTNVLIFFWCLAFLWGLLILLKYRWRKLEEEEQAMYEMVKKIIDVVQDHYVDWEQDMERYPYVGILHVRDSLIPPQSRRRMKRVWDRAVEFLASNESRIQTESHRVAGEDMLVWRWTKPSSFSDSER
# UniProt Q8WV07, sequence (Q8WV07 whole entry, looked up): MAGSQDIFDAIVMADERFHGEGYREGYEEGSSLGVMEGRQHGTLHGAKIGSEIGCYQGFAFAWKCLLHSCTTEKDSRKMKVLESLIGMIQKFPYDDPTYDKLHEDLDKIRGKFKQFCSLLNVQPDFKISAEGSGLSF
row,Target,log2 fold change
1,LIMA1 isoform 4 (UniProt Q9UHB6),0.206
2,MAGEC2 (UniProt Q9UBF1),-0.059
3,MAP2K3 isoform 3 (UniProt P46734),-0.035
4,MAGEA9 (UniProt P43362),-0.256
5,ILVBL (UniProt A1L0T0),0.058
6,MDN1 (UniProt Q9NU22),-0.22
7,KIF21A isoform 4 (UniProt Q7Z4S6),-0.009
8,LNPK (UniProt Q9C0E8),0.05
9,LRBA (UniProt P50851),-0.091
10,LEMD3 (UniProt Q9Y2U8),-0.056
11,LAMP2 (UniProt P13473),-0.033
12,KLHDC4 (UniProt Q8TBB5),0.065
13,LBR (UniProt Q14739),-0.168
14,KHDC4 (UniProt Q7Z7F0),-0.009
15,MAP4K4 isoform 3 (UniProt O95819),-0.027
16,LEMD2 (UniProt Q8NC56),-0.63 (active)

# Compound: CC(C)C[C@@H](C=O)NC(=O)[C@H](CC(C)C)NC(=O)[C@H](CC(C)C)NC(=O)OCc1ccccc1
# Experiment: as above
# Procedure, shortened: as §1
row,Target,log2 fold change
1,MCUR1 (UniProt Q96AQ8),-0.242 (active)
2,ITPRIP (UniProt Q8IWB1),0.082
3,MAP2K1 (UniProt Q02750),0.015
4,LPGAT1 (UniProt Q92604),-0.057
5,LMNB1 (UniProt P20700),0.031
6,LTV1 (UniProt Q96GA3),0.104
7,MAIP1 (UniProt Q8WWC4),-0.026
8,MIER1 isoform 12 (UniProt Q8N108),0.03
9,KCT2 (UniProt Q8NC54),-0.011
10,KPNA4 (UniProt O00629),-0.02
11,MAPK12 (UniProt P53778),-0.005
12,LDLR (UniProt P01130),0.171
13,LMF2 (UniProt Q9BU23),0.08
14,LTN1 isoform 3 (UniProt O94822),0.055
15,LRPPRC (UniProt P42704),0.059
16,MAD2L1 (UniProt Q13257),-0.018
17,LARP4B (UniProt Q92615),0.002
18,ILK (UniProt Q13418),0.128
19,LTO1 (UniProt Q8WV07),0
20,KIF3A (UniProt Q9Y496),-0.065

row,Target,log2 fold change
1,MAP3K20 (UniProt Q9NYL2),0.052
2,MAGOHB (UniProt Q96A72),0
3,MAP3K4 isoform 2 (UniProt Q9Y6R4),-0.023
4,LIMA1 isoform 4 (UniProt Q9UHB6),-0.03
5,MAGEC2 (UniProt Q9UBF1),0.05
6,MAP2K3 isoform 3 (UniProt P46734),-0.022
7,MAGEA9 (UniProt P43362),0.087
8,ILVBL (UniProt A1L0T0),-0.018
9,MDN1 (UniProt Q9NU22),-0.029
10,KIF21A isoform 4 (UniProt Q7Z4S6),0.084
11,LNPK (UniProt Q9C0E8),-0.011
12,LRBA (UniProt P50851),0.005
13,LEMD3 (UniProt Q9Y2U8),0.039
14,LAMP2 (UniProt P13473),0.004
15,KLHDC4 (UniProt Q8TBB5),0.017
16,LBR (UniProt Q14739),-0.083
17,KHDC4 (UniProt Q7Z7F0),0.015
18,MAP4K4 isoform 3 (UniProt O95819),0.024
19,LEMD2 (UniProt Q8NC56),0.022
